# Data as given in PubChem BioAssay (NCI).
# This is part of a sample that, as a whole, favours compounds with a hit. Of some 83,000 tested, about 20% had one in any assay.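 A percent growth of 40 corresponds to 60% growth inhibition; 0 means no net growth; -100 means all cells died. Active threshold: below 10.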 Values without a mark were called inactive. Activity calls are given as the source filed them.
# Test system: HCT-15 colon
# Assay: NCI-60 one-dose screen, 48 h (100 = growth as untreated, 0 = no growth, -100 = all killed)
# Conditions: 10 µM unless noted
row,SMILES,growth
1,COC(=O)c1ccc(NC(=O)CSc2nc(-c3ccc(F)cc3)nc3ccccc23)cc1,89.3%
2,COc1ccc(C2C(c3ccccc3)C(=O)N2c2cc(OC)c(OC)c(OC)c2)cc1I (stereo not drawn),13.1%
3,O=[N+]([O-])c1cccc(CN(Cc2cccc([N+](=O)[O-])c2O)c2ccccc2)c1O,69.4%
4,Nc1c(C(=O)Nc2ccccn2)sc2nc3c(cc12)CCCCCC3,20.2%
5,C[C@]12CC[C@@H]3c4ccc(O)cc4CC[C@H]3[C@@H]1C[C@H](O)C2,44.4%
6,COCCOCCOCc1n(Cc2ccc3ccccc3c2)c2ccccc2[n+]1Cc1ccc2ccccc2c1,88.4%
7,COc1ccc(C(=O)c2cc(F)c(F)c(OC)c2F)cc1OC(=O)CCl,26.4%
8,Nc1cccc(C(=O)Nc2ccc3c(O)c(N=Nc4ccc(N=Nc5ccc(S(=O)(=O)O)cc5)cc4)c(S(=O)(=O)O)cc3c2)c1,108%
9,O=C(Nc1ccccc1)NS(=O)(=O)c1c[nH]c(=S)[nH]c1=O,109%
10,CC(C)CSc1nc(Nc2ccccc2)c(C#N)c(-c2ccc(F)cc2)n1,67.4%
11,CC(C)(C#N)c1cc(F)cc(C(=O)Nc2cc(Nc3ncccc3-c3ncnc4nc[nH]c34)ccc2F)c1,37.8%
12,COc1c(O)cc2oc3cc(O[C@@H]4OC(C)[C@@H](O)[C@H](O)C4O)c(CC=C(C)C)c(O)c3c(=O)c2c1CC=C(C)C (stereo partly drawn),85.1%
13,O=C(CCCC(=O)Nc1ccc(-n2nnc3cc(Cl)c(Cl)cc32)cc1)Nc1ccc(-n2nnc3cc(Cl)c(Cl)cc32)cc1,74.1%
14,Cn1cc(-c2ccc3c(c2)ncn3-c2ccc(CC(=O)Nc3cc(C(C)(C)C)on3)cc2)cn1,16.1%
15,CCC1S/C(=N\N=C(/C)c2ccc[nH]2)N(c2ccccc2)C1=O (stereo not drawn),96.1%
16,CC(=O)ON1CCCC(P(=O)(OCOC(=O)C(C)(C)C)OCOC(=O)C(C)(C)C)C1=O (stereo not drawn),3.57% (active)
17,Cc1cccc(C)c1Nc1nnc(-c2ccc(F)cc2)o1,110%
18,COc1ccc(C2=NN(c3ccc(S(N)(=O)=O)cc3)C(c3ccc(Cl)cc3)C2)c(O)c1 (stereo not drawn),52.7%
19,CC(=O)Nc1nc2c(c(N)c1C#N)C(c1cccc(Cl)c1)C1=C(CCCC1=O)N2c1sc2c(c1C#N)CCCC2 (stereo not drawn),30.1%
20,C#Cc1ccccc1NC(=O)c1sc2nc3c(cc2c1N)CCCCCC3,70.2%
21,C=C(C)[C@@H]1CC[C@]2(C(=O)N3CCN(C)CC3)CC[C@]3(C)[C@H](CC[C@@H]4[C@@]5(C)C/C(=C/c6ccco6)C(=O)C(C)(C)[C@@H]5CC[C@]43C)[C@@H]12,46.6%
22,CCCCC(=O)Nc1c(C(=O)Nc2ccccc2)sc2nc3c(cc12)C(OC(=O)CCCC)CCC3 (stereo not drawn),81.3%
23,C#CC[C@@H]1C[C@]2(C)[C@H]3CC[C@@H]4[C@H]5[C@H](C(=C)C)CC[C@]5(C(=O)O)CC[C@@]4(C)[C@]3(C)CC[C@H]2C(C)(C)[C@H]1O,32%
24,Cc1ccc(-c2nc(C#N)c(S(=O)(=O)N(C)CCO)o2)cc1,37.6%
25,FC(F)(F)c1ccc2c(Nc3cccc(C4CC(c5ccccc5)=NN4c4ccc(Cl)cc4)c3)ccnc2c1 (stereo not drawn),5.61% (active)
26,COc1ccc2nc(-c3ccc(OC)c(OC)c3)cc(-c3nnc(SCC(=O)Nc4ccc(/C(C)=N\O)cc4)n3-c3ccccc3)c2c1,76.2%

# Test system: HT29 colon
# Assay: as above
# Conditions: 10 µM unless noted
row,SMILES,growth
1,CNCc1cccc2c1OCCOCCOCCN(CCN1CCOCC1)S(=O)(=O)c1ccc(cc1)-c1cnc(N)c(n1)C(=O)N2,24.5%
2,Cc1cnc(-c2ccc(-c3ccc(NC(=O)Nc4c(F)cc(F)cc4F)cc3F)c3c2C(=O)NC3)[nH]1,27%
3,Cc1cc(C)c(NC(=O)c2sc3nc4c(cc3c2N)CCCCCC4)c(C)c1,19%
4,O=C1NN(c2ccccc2)C(c2ccc3c(c2)OCO3)N2CCC[C@@H]12 (stereo partly drawn),85.8%
5,C=C1C(=O)O[C@H]2[C@H]1CC/C(COC(=O)CCCCCCCCC(=O)OC/C1=C/CC[C@@]3(C)O[C@H]3[C@H]3OC(=O)C(=C)[C@@H]3CC1)=C\CC[C@@]1(C)O[C@@H]21,-27.5% (active)
6,COc1ccc(C2N(c3cc(OC)c(OC)c(OC)c3)C(=O)C2(F)F)cc1F (stereo not drawn),11.2%
7,C=C1C(=O)O[C@H]2[C@H]1CC/C(COC(=O)CCCCCCC(=O)OC/C1=C/CC[C@@]3(C)O[C@H]3[C@H]3OC(=O)C(=C)[C@@H]3CC1)=C\CC[C@@]1(C)O[C@@H]21,3.75% (active)
8,O=c1nc(-c2ccccc2)c2cc(-c3ccc(N4CCCC4)nc3)ccc2[nH]1,30.7%
9,O=C(Nc1nc(-c2ccccc2)cs1)c1cc(-c2ccc(Br)cc2)nc2ccccc12,39.8%
10,COc1ccc2nc3c(n2c1)C(=O)C(=O)c1ccccc1-3,64%
11,C=C1C(=O)O[C@H]2[C@H]1CCC(/C=N/c1ncc(Br)cc1N)=C\CC[C@@]1(C)O[C@@H]21,-18.6% (active)
12,COC(=O)c1ccc(NC(=O)CSc2nc(-c3ccc(F)cc3)nc3ccccc23)cc1,91.3%
13,COc1ccc(C2C(c3ccccc3)C(=O)N2c2cc(OC)c(OC)c(OC)c2)cc1I (stereo not drawn),1.74% (active)
14,O=[N+]([O-])c1cccc(CN(Cc2cccc([N+](=O)[O-])c2O)c2ccccc2)c1O,56.1%
15,Nc1c(C(=O)Nc2ccccn2)sc2nc3c(cc12)CCCCCC3,3.49% (active)
16,C[C@]12CC[C@@H]3c4ccc(O)cc4CC[C@H]3[C@@H]1C[C@H](O)C2,94.1%
17,COCCOCCOCc1n(Cc2ccc3ccccc3c2)c2ccccc2[n+]1Cc1ccc2ccccc2c1,-5.47% (active)
18,COc1ccc(C(=O)c2cc(F)c(F)c(OC)c2F)cc1OC(=O)CCl,94.8%
19,Nc1cccc(C(=O)Nc2ccc3c(O)c(N=Nc4ccc(N=Nc5ccc(S(=O)(=O)O)cc5)cc4)c(S(=O)(=O)O)cc3c2)c1,99.1%

row,SMILES,growth
1,O=C(Nc1ccccc1)NS(=O)(=O)c1c[nH]c(=S)[nH]c1=O,73.7%
2,CC(C)CSc1nc(Nc2ccccc2)c(C#N)c(-c2ccc(F)cc2)n1,50.7%
3,CC(C)(C#N)c1cc(F)cc(C(=O)Nc2cc(Nc3ncccc3-c3ncnc4nc[nH]c34)ccc2F)c1,10.1%
4,COc1c(O)cc2oc3cc(O[C@@H]4OC(C)[C@@H](O)[C@H](O)C4O)c(CC=C(C)C)c(O)c3c(=O)c2c1CC=C(C)C (stereo partly drawn),84.3%
5,O=C(CCCC(=O)Nc1ccc(-n2nnc3cc(Cl)c(Cl)cc32)cc1)Nc1ccc(-n2nnc3cc(Cl)c(Cl)cc32)cc1,43.8%
6,Cn1cc(-c2ccc3c(c2)ncn3-c2ccc(CC(=O)Nc3cc(C(C)(C)C)on3)cc2)cn1,27.1%
7,CCC1S/C(=N\N=C(/C)c2ccc[nH]2)N(c2ccccc2)C1=O (stereo not drawn),87.4%
8,CC(=O)ON1CCCC(P(=O)(OCOC(=O)C(C)(C)C)OCOC(=O)C(C)(C)C)C1=O (stereo not drawn),-4.49% (active)
9,Cc1cccc(C)c1Nc1nnc(-c2ccc(F)cc2)o1,111%
10,COc1ccc(C2=NN(c3ccc(S(N)(=O)=O)cc3)C(c3ccc(Cl)cc3)C2)c(O)c1 (stereo not drawn),49.9%
11,CC(=O)Nc1nc2c(c(N)c1C#N)C(c1cccc(Cl)c1)C1=C(CCCC1=O)N2c1sc2c(c1C#N)CCCC2 (stereo not drawn),29.4%
12,C#Cc1ccccc1NC(=O)c1sc2nc3c(cc2c1N)CCCCCC3,36.3%
13,C=C(C)[C@@H]1CC[C@]2(C(=O)N3CCN(C)CC3)CC[C@]3(C)[C@H](CC[C@@H]4[C@@]5(C)C/C(=C/c6ccco6)C(=O)C(C)(C)[C@@H]5CC[C@]43C)[C@@H]12,25.8%
14,CCCCC(=O)Nc1c(C(=O)Nc2ccccc2)sc2nc3c(cc12)C(OC(=O)CCCC)CCC3 (stereo not drawn),79.4%
15,C#CC[C@@H]1C[C@]2(C)[C@H]3CC[C@@H]4[C@H]5[C@H](C(=C)C)CC[C@]5(C(=O)O)CC[C@@]4(C)[C@]3(C)CC[C@H]2C(C)(C)[C@H]1O,35.9%
16,Cc1ccc(-c2nc(C#N)c(S(=O)(=O)N(C)CCO)o2)cc1,28.1%
17,FC(F)(F)c1ccc2c(Nc3cccc(C4CC(c5ccccc5)=NN4c4ccc(Cl)cc4)c3)ccnc2c1 (stereo not drawn),19%
18,COc1ccc2nc(-c3ccc(OC)c(OC)c3)cc(-c3nnc(SCC(=O)Nc4ccc(/C(C)=N\O)cc4)n3-c3ccccc3)c2c1,89.2%
